Assay outcomes deposited in PubChem BioAssay by Broad Institute.
IDE exosite FP – exo-site inhibitors of human IDE, primary screen, biochemical, fluorescence anisotropy, probe displacement; Insulin-degrading enzyme (Homo sapiens), P14735; purified IDE, FL-6b probe fluorescence polarization; stronger effect = lower value; z-score at 20 µM; 17,000 tested, 6.3% active; AID 1259349, 2017;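 active = z-score of -3 or lower, meaning strong loss of probe binding signal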;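 also: His-tagged human IDE residues 42-1019 made in E. coli with 30 nM FL-6b probe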
Target sequence (P14735 42-1019 limits assumed): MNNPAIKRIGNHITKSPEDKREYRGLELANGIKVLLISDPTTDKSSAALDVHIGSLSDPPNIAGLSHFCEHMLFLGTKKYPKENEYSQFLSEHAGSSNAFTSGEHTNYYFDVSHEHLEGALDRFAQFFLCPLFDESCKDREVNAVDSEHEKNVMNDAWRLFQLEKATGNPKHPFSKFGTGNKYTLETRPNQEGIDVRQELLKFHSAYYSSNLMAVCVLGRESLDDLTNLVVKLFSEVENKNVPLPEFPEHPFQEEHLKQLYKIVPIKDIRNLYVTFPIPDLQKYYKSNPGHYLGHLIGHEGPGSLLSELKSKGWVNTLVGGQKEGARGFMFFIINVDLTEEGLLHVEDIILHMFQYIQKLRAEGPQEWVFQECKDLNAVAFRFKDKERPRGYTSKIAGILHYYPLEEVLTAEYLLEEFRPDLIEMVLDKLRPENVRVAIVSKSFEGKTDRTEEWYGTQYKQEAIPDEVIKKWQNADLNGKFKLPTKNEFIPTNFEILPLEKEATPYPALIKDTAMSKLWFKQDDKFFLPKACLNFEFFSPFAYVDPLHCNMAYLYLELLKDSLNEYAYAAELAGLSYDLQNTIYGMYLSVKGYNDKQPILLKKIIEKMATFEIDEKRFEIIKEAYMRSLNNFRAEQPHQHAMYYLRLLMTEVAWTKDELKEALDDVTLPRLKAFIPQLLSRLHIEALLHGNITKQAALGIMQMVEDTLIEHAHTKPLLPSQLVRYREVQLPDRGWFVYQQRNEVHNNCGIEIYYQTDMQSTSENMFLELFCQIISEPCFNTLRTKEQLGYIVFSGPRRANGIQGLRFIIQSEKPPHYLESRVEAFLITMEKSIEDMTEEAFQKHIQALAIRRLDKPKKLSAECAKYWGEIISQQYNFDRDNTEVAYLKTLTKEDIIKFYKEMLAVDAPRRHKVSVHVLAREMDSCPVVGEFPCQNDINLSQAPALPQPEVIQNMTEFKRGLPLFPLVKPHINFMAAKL
* hit, by the source's call. Shown is part of a subset that was picked to be rich in hits.

For CC(=O)N(C)C[C@H]1[C@H](c2ccccc2)[C@@H](CO)N1C(=O)C1CC1 the results were IDE exosite FP 1.5.
For O=C(NC1CCCC1)N1CC(=O)N2[C@@H](CO)[C@H](c3ccc(-c4cccnc4)cc3)[C@@H]2C1 the results were IDE exosite FP -4.9*.
Screening C[C@@H]1CN([C@@H](C)CO)C(=O)CCCn2nncc2CO[C@H]1CN(C)Cc1ccccc1C(=O)O returned IDE exosite FP 2.1.
`CN1CCCCN2[C@H](C1)[C@@H](c1ccc(/C=C/c3ccccc3)cc1)[C@@H]2CO` gave IDE exosite FP -2.5.
Screening COCC(=O)NC[C@@H]1[C@@H](c2ccc(C3=CCCC3)cc2)[C@H](CO)N1C(=O)C1CC1 returned IDE exosite FP 3.
For COc1cccc(-c2ccc([C@@H]3[C@@H](C#N)N(C(=O)Cc4ccccc4)[C@H]3CO)cc2)c1 the results were IDE exosite FP 3.
For OC[C@@H]1[C@H](c2ccc(Br)cc2)[C@H]2CN(Cc3ccccn3)CCCCN12 the results were IDE exosite FP 0.72.
For CN(C)C(=O)c1ccc(-c2ccc([C@H]3[C@H](CO)N4CCCCN(CCC(F)(F)F)C[C@@H]34)cc2)cc1 the results were IDE exosite FP 1.2.
O=C(c1ccccn1)N1CC(=O)N2[C@@H](CO)[C@H](c3ccc(C#CC4CCCC4)cc3)[C@@H]2C1 was read as IDE exosite FP 3.9.
Screening O=C1CCCn2cc(nn2)COCCN1 returned IDE exosite FP -0.84.
`CCS(=O)(=O)Nc1ccc2c(c1)C(=O)N(C)[C@H]1CC[C@H](CC(=O)NCc3ccccc3F)O[C@@H]1CO2` gave IDE exosite FP 1.7.
For CN(C)CC(=O)N1CCCCN2[C@H](C1)[C@H](c1ccc(-c3cccnc3)cc1)[C@@H]2CO the results were IDE exosite FP 1.6.
Screening CCCNC(=O)N1C[C@@H](O)COC[C@H]2O[C@H](CC(=O)OC)CC[C@@H]21 returned IDE exosite FP 1.2.
For O=C(NC1CCCCC1)N1CC(=O)N2[C@H](CO)[C@@H](c3ccc(/C=C/c4ccccc4)cc3)[C@@H]2C1 the results were IDE exosite FP -3.6*.
Screening COc1ccccc1NC(=O)N1CC(=O)N2[C@H](C1)[C@H](c1ccc(-c3cccc(C)c3)cc1)[C@@H]2CO returned IDE exosite FP -1.8.
`CO[C@@H](CN(C)S(=O)(=O)c1cccc(Cl)c1)[C@H](C)CN(C(=O)Nc1ccccc1F)[C@H](C)CO` gave IDE exosite FP 1.
Screening CN(C)C(=O)c1ccc(-c2ccc([C@@H]3[C@@H](CO)N4CCCCN(Cc5ccncc5)C[C@@H]34)cc2)cc1 returned IDE exosite FP 2.6.
For Cc1noc(C)c1S(=O)(=O)Nc1ccc2c(c1)CC(=O)N([C@H](C)CO)C[C@@H](C)[C@H](CN(C)Cc1ccc(Oc3ccccc3)cc1)O2 the results were IDE exosite FP -1.1.
`N#C[C@H]1N[C@@H](CO)[C@H]1c1ccc(C#Cc2ccccc2F)cc1` gave IDE exosite FP -4*.
Screening COCc1cn(CC[C@H]2CC[C@H](NC(=O)Nc3c(C)noc3C)[C@@H](CO)O2)nn1 returned IDE exosite FP 0.82.
Cc1cccc(S(=O)(=O)N2C[C@@H]3[C@H](c4ccccc42)[C@H](CO)N3C(=O)c2ccccc2)c1 was read as IDE exosite FP 0.37.
For CC(C)NC(=O)N1CC(=O)N2[C@H](CO)[C@H](c3ccc(/C=C/c4ccccc4)cc3)[C@@H]2C1 the results were IDE exosite FP -2.1.
Screening CO[C@H]1CN(C)C(=O)c2cc(NC(=O)c3ccc4c(c3)OCO4)ccc2OC[C@H](C)N(CCC(F)(F)F)C[C@@H]1C returned IDE exosite FP 1.
`C/C=C/c1ccc(C2[C@H]3CNC[C@@H]2N3C(=O)Nc2ccccc2Cl)cc1` (some centres not stated) gave IDE exosite FP 0.32.
`O=C(C1CCC1)N1CC(=O)N2[C@H](CO)[C@@H](c3ccc(-c4cccnc4)cc3)[C@@H]2C1` gave IDE exosite FP -1.9.
`Cc1ccccc1-c1ccc([C@H]2[C@@H](CO)N3C(=O)CN(C(=O)c4ccccn4)C[C@@H]23)cc1` gave IDE exosite FP -12*.
For O=C(Nc1cccc(F)c1)N1CCCCN2[C@H](CO)[C@H](c3ccc(-c4ccccc4F)cc3)[C@H]2C1 the results were IDE exosite FP 1.7.
For COc1ccccc1C#Cc1ccc([C@@H]2[C@@H](CO)N3CCCCN(CCC(F)(F)F)C[C@@H]23)cc1 the results were IDE exosite FP -5.6*.
COCC(=O)N1CC(=O)N2[C@H](CO)[C@H](c3ccc(C#Cc4cccnc4)cc3)[C@@H]2C1 was read as IDE exosite FP -1.3.
Screening CCS(=O)(=O)N1CC2(C1)[C@H](c1ccccc1)[C@@H](CO)N2Cc1ccc(F)cc1 returned IDE exosite FP 0.73.
`O=C(Nc1cc(F)ccc1F)N1CC(=O)N2[C@H](C1)[C@@H](c1ccc(-c3cccc(F)c3)cc1)[C@@H]2CO` gave IDE exosite FP 0.42.
Screening OC[C@H]1[C@@H](c2ccc(/C=C/c3ccccc3)cc2)[C@@H]2CN(Cc3cccnc3)CCCCN12 returned IDE exosite FP -4.4*.
For N#C[C@H]1[C@@H](c2ccccc2-c2cccc(F)c2)[C@@H](CO)N1C(=O)Cc1cccnc1 the results were IDE exosite FP -1.1.
For Cc1ccccc1-c1ccc([C@H]2[C@@H](CO)N3CCCCN(S(=O)(=O)c4cn(C)cn4)C[C@H]23)cc1 the results were IDE exosite FP -17*.
Screening O=C(Nc1ccccc1F)N1CCCCN2[C@H](CO)[C@H](c3ccc(/C=C/c4ccccc4)cc3)[C@@H]2C1 returned IDE exosite FP -3.9*.
`CCS(=O)(=O)Nc1ccc2c(c1)C(=O)N(C)[C@H]1CC[C@@H](CC(=O)N[C@H]3CCN(Cc4ccccc4)C3)O[C@@H]1CO2` gave IDE exosite FP 0.15.
For O=C(NC1CCCC1)N1CC(=O)N2[C@H](CO)[C@H](c3ccc(/C=C/c4ccccc4)cc3)[C@@H]2C1 the results were IDE exosite FP -0.53.
`Cc1cccc(-c2ccc([C@@H]3[C@@H](CO)N4CCCCN(S(=O)(=O)c5cccc(C)c5)C[C@@H]34)cc2)c1` gave IDE exosite FP -9.8*.
CS(=O)(=O)Nc1ccc2c(c1)[C@H]1C[C@H](CC(=O)NCc3cc(F)ccc3F)O[C@@H](CO)[C@H]1O2 was read as IDE exosite FP -0.9.
O=C(c1ccc(F)cc1)N1CC(=O)N2[C@H](CO)[C@@H](c3ccc(-c4cccnc4)cc3)[C@@H]2C1 was read as IDE exosite FP -0.17.
For O=S(=O)(c1ccc(F)cc1)N1CCCCN2[C@H](C1)[C@H](c1ccc(-c3cncnc3)cc1)[C@@H]2CO the results were IDE exosite FP 1.6.
For CCCNC(=O)N1[C@H](C#N)[C@@H](c2ccc(-c3cccc(OC)c3)cc2)[C@H]1CO the results were IDE exosite FP -1.3.
COc1ccc2c3c([nH]c2c1)[C@H](CO)N(C(=O)CN(C)C)CC31CCN(Cc2cncnc2)CC1 was read as IDE exosite FP 1.3.
For COc1ccc(C#Cc2ccc([C@@H]3[C@@H](CO)N4CCCCN(C)C[C@@H]34)cc2)cc1 the results were IDE exosite FP 0.079.
Screening Cn1cnc(S(=O)(=O)N2CCCCN3[C@H](C2)[C@@H](c2ccc(-c4ccc(F)cc4)cc2)[C@@H]3CO)c1 returned IDE exosite FP 0.91.
`O=C(C1CCCCC1)N1CC(=O)N2[C@H](CO)[C@@H](c3ccc(-c4cccnc4)cc3)[C@H]2C1` gave IDE exosite FP -0.58.
